Screening data deposited in PubChem by National Center for Advancing Translational Sciences (NCATS).
Compounds with a hit are over-represented: about 21% of the library has one in this group of screens.
Pf growth 48h: inhibits P. falciparum growth in the first generation, 48 h | P. falciparum luciferase growth in erythrocytes, 48 h | 310,000 compounds, 5.9% hits | Potency, µM (doses to about 28.7 µM), hits mostly inhibitors
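Luciferase-expressing P. falciparum in infected erythrocytes (2% hematocrit, 0.1% parasitemia final) in RPMI 1640/0.5% Albumax were exposed to compound for 48 hours at 37 C, 5% CO2; growth read as luminescence.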
Shiga toxin inh: blocks Shiga toxin action in Vero cells | Vero cells, Shiga toxin protein synthesis inhibition reporter | inhibition, % at 38.7 µM | 290,000 compounds, 9.2% hits; in the data active means inhibition mostly above about 28%, no sharp cut-off; inactive means mostly below about 43%
CHX counter: counter-screen for Shiga toxin inhibitors: cycloheximide protein synthesis inhibition; cell reporter, cycloheximide protein synthesis inhibition counterscreen; max response, %; 300,000 compounds, 12% hits; AID 2314; in the data active means max response mostly above about 13%, no sharp cut-off; inactive means mostly below about 14%; further: read at 38.3 µM for the half of the compounds with a filed dose
NS1 inh: influenza NS1 inhibition; Potency, µM (highest dose often 46.1 µM); 270,000 compounds, 0.4% hits; AID 2326; calls by dose curve; further: actives are rising curves; nearly all actives have a fitted effect of over 50% in size
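S. cerevisiae expressing influenza A NS1, grown in glucose, washed, then diluted 1:100 into pH 6.0 -URA galactose medium with 23 nl compound. Growth recovery read as OD600; NS1-free strain serves as control.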
Pf growth 96h: P. falciparum growth inhibition at 96 hour, primary screen for plastid delayed-death inhibitors; P. falciparum luciferase reporter growth, 96 h; Potency, µM (doses to about 28.7 µM), actives largely listed as inhibitors; 320,000 compounds, 6.9% hits; AID 504834
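Two-generation exposure (96 h) targets delayed-death phenotype. Reporter parasites carrying integrated firefly luciferase, in red cells at 2% hematocrit and 0.05% parasitemia final, kept at 37 C, 5% CO2; luminescence loss indicates inhibition.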
Hits are given with their value; . = inactive; ? = inconclusive; / = no result shown; [ ] = dose if it differs, or a comment. Unless noted, the call rests on the fitted dose curve; in most records, active means well fitted inhibition curve with a large enough effect; inconclusive means small, poorly fitted or top-dose-only effect, or another doubt; inactive means no such curve, though single readings can be large or run the other way.

SMILES | Pf growth 48h | Shiga toxin inh | CHX counter | NS1 inh | Pf growth 96h
CCn1cc(/C=C/C(=O)Nc2ccn(Cc3c(F)c(F)cc(F)c3F)n2)cn1 | ? | . | . | . | 13.1µM
C=CCc1cc(Cl)ccc1OCCOCCNCCOC | . | . | . | . | ?
CCn1c(=NC(=O)c2ccco2)sc2cccc(F)c21 | . | 101 | 34 | . | .
Cc1nc(/C=C/c2ccccc2)cc(/C=C/c2ccccc2)n1 | ? | 63.4 | 29.6 | . | /
Cc1nnc(NC(=O)C(C)Sc2nnc(CCNC(=O)c3ccccc3F)n2C)s1 (stereo unspecified) | . | . | . | . | ?
Nn1c(CSc2nc3ccccc3o2)nnc1CSc1nc2ccccc2o1 | . | . | . | . | ?
COc1cc(C)c(CN2CC=C(c3ccc(F)cc3)CC2)cc1C | . | / | . | . | 12µM
COc1ccccc1N1CCN(C(=O)c2sc3nc(-c4ccc(F)cc4)cn3c2C)CC1 | ? | . | . | . | ?
CCN(CC)S(=O)(=O)c1ccc(/C=C/C(=O)Nc2ccc(N3CCOCC3)cc2)cc1 | 10µM | . | . | . | 1.9µM
COc1ccc(C(=O)Nc2ccc3c(c2)CCCN3C(=O)c2cccs2)c(OC)c1 | ? | . | . | . | 14.7µM
CC(=O)N1CCOc2ccc(S(=O)(=O)N(C)c3cccc(C)c3)cc21 | . | . | . | . | .
Cc1cc(=O)[nH]c(SCC(=O)Nc2ccc(S(=O)(=O)N3CCCCC3)cc2)n1 | / | . | . | . | /
Cc1cc(C)n(-c2nnc3c4ccccc4n(C)c3n2)n1 | . | 112.8 | 44.0 | . | .
Cc1ccc(C(=O)O)cc1N=Cc1cc(Br)cc(Br)c1O | . | . | . | . | ?
CC1(C)CC(=O)c2c(O)cc(OCC(=O)Nc3ccc(CCO)cc3)cc2O1 | . | . | 16 | . | ?
C[C@H](CN1c2ccccc2Sc2cccnc21)N(C)C | ? | / | / | / | 6µM
O=C(Nc1cccc(-c2cn3cccnc3n2)c1)c1ccc2c(c1)OCO2 | . | . | . | . | 1.3µM
c1ccc(-n2cc(CNCCc3cscn3)c(-c3ccc4c(c3)OCO4)n2)cc1 | ? | . | . | . | .
Nc1ccccc1SC1CC(=O)N(c2ccc3c(c2)OCCO3)C1=O (stereo unspecified) | . | 69 | 38 | . | .
CCCN(CC(=O)Nc1ccccc1C)C(=O)c1cc(C)oc1C | . | / | / | / | .
COP(=O)(OC)c1nc(-c2ccccc2)oc1N1CCOCC1 | . | . | . | . | .
O=C(/C=C/c1ccccc1)/C=C/c1ccccc1 | . | 134.4 | 49.5 | . | ?
COC(c1ccccc1)c1nnc(CCC(=O)NCCc2ccc(Cl)cc2)o1 (stereo unspecified) | . | . | . | . | .
Cn1cc([N+](=O)[O-])c(C(=O)Nc2ccc(Br)cn2)n1 | . | 52.2 | 25.0 | . | .
COc1ccc(OC)c(N(CC(=O)N2CCC(C)CC2)S(=O)(=O)c2ccc(OC)c(OC)c2)c1 | ? | . | . | . | 2.62µM
SMILES | Pf growth 48h | Shiga toxin inh | CHX counter | NS1 inh | Pf growth 96h
COC(=O)C1(Cc2cc(-c3ccccc3)no2)CCN(C(=O)OC(C)(C)C)CC1 | . | 40.4 | 27.5 | . | .
CCc1noc(C)c1C(=O)Nc1cccc(S(=O)(=O)N2CCCCCC2)c1 | ? | / | / | / | .
COCCOC(=O)C1=C(C)NC(=O)NC1c1ccc(-c2cc(Cl)ccc2Cl)o1 (stereo unspecified) | . | . | . | . | .
Cc1ccccc1C(=O)N/N=C1\SCC(=O)N1Cc1ccco1 | . | . | . | . | .
COc1ccc(CCNCC2CCCO2)cc1 (stereo unspecified) | . | 24 | 18 | . | .
CCCNC(=O)CSc1nc2ccccc2c(=O)n1CCC | . | . | . | / | .
COCC(=O)Nc1ccc(Br)cc1C | .[5.75 µM] | . | . | / | 5.86µM
Cc1ccc(C(=O)C2CCN(S(=O)(=O)c3ccc(C(=O)O)cc3)CC2)cc1 | . | . | . | . | ?
Cc1nc2ccc(C(=O)OCc3nnc(-c4ccccc4)o3)cc2nc1C | . | . | 10.3 | . | 13.1µM
O=C1C=C(NC2CCCCC2)CCC1 | 13µM | / | / | / | 13µM
CC1=NN(Cc2ccccc2)C(=O)/C1=C\c1ccc(N(C)C)cc1 | . | 32.3 | 31.0 | . | .
N/C(CS(=O)(=O)c1ccccc1)=N\OC(=O)c1ccc(F)cc1 | . | 109 | 28 | . | .
[N-]=[N+]=NC[C@@H]1O[C@@H](n2cnc3c(N)ncnc32)[C@@H]2O[C@@H]21 | / | / | / | . | /
Cc1ccc(NC(=O)CSc2ncnc3ccccc23)cc1S(=O)(=O)N1CCCCC1 | ? | . | . | . | ?
CN(C(=O)CC1C(=O)NCCN1CC1CCCCC1)C1CCOCC1 (stereo unspecified) | . | . | . | . | .
COc1ccc(OC)c(NC(=O)c2csc(Cl)c2OC)c1 | . | . | 21.4 | . | .
COc1cc(C(=O)NNC(=O)c2cccc(Cl)c2)ccc1OCC(=O)N1CCOCC1 | . | / | / | / | ?
O=C(C1CCC1)N1CCc2cc(S(=O)(=O)N3CCN(c4ccccn4)CC3)ccc21 | 10.4µM | . | . | . | .
CCOc1ccccc1-c1nnc2n1N=C(c1cccc(OC)c1)CS2 | / | . | . | / | /
Cc1nc2ccccc2nc1NS(=O)(=O)c1ccc(N)cc1 | . | . | . | . | ?
CCNC(=O)NC(=O)C(C)Sc1nnc(COc2ccccc2Cl)o1 (stereo unspecified) | / | . | 15 | . | ?
O=C(Cn1nc(CNc2ccc(Cl)cc2)[n+]2c1CCCCC2)c1ccccc1 | 0.93µM | . | . | . | ?
Cc1cc(C)cc(C(=O)N/N=C/c2ccoc2)c1 | . | . | . | . | .
Cn1nc(-c2ccc(N3CCOCC3)c(NC(=O)COc3ccccc3)c2)c2ccccc2c1=O | / | / | / | . | /
Cc1ccc(NC(=O)c2cccc(OCc3c(C)noc3C)c2)cc1 | / | . | 29 | . | .
SMILES | Pf growth 48h | Shiga toxin inh | CHX counter | NS1 inh | Pf growth 96h
COc1ccc(-n2c(C)c(C)c3c(NCCO)ncnc32)cc1 | . | 59 | 33 | . | .
O=C(C1CCC(CNS(=O)(=O)c2cccs2)CC1)N1CCN(c2ccc(F)cc2)CC1 (stereo unspecified) | ? | . | . | . | .
CC(=O)C1=C(c2ccccc2)NC(=O)NC1c1ccc2c(c1)OCO2 (stereo unspecified) | . | / | . | . | .
O=c1cc(-c2ccc([N+](=O)[O-])cc2)nc2cc(-c3ccc(F)cc3)[nH]n12 | . | . | . | . | .
CN1CCC(N(C)C(=O)CCc2nc3ccccc3c(=O)[nH]2)CC1 | . | . | . | . | .
Cc1ccc(C)c(NC(=O)c2cc(-c3cccnc3)nc3ccccc23)c1 | . | . | . | / | .
CS(=O)(=O)n1nc(-c2ccc(Cl)cc2)nc1N | . | 20 | 20 | . | .
C=C1CCN(C(Cc2ccccc2)C(=O)N2CCOCC2)S(=O)(=O)c2ccccc21 (stereo unspecified) | / | . | . | / | /
